In PubChem BioAssay (NCI) one finds growth data, which are given here for ten compounds.

Compounds without any hit were thinned out: in the full panel of roughly 83,000, 20% have a hit.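 In brief: 96-well plates, 48 h treatment, single concentration, percent growth endpoint.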 Unmarked numbers belong to inactive results. Calls of active or inactive are those of the source. The calls were made as follows: active = growth percent below 10; inactive = the rest.

Test systems include NCI-H23 lung; NCI-H226 lung; NCI-H322M lung; HOP-62 NSCLC; NCI-H460 lung; 786-0 renal; COLO 205 colon; DU-145 prostate; K-562 leukemia; MALME-3M melanoma; MDA-MB-231 breast; RXF 393 renal; SF-268 CNS; SF-295 CNS; SF-539 CNS; M14 melanoma; A549/ATCC NSCLC; UACC-257 melanoma; HOP-92 NSCLC; NCI-H522 lung.
Assay in all cases: NCI-60 one-dose screen, 48 h (100 = growth as untreated, 0 = no growth, -100 = all killed)
Common to all, as to details: 10 µM

For `Nc1ccccc1SC(CC(=O)c1ccccc1)c1c(Cl)cccc1Cl` (stereo not given), the growth in the assay on NCI-H23 lung is 76.1%; in the assay with NCI-H226 lung it was 96.6%; with NCI-H322M lung, 91.8%; in the assay with HOP-62 NSCLC, 73.4%; in the assay with NCI-H460 lung, 84.8%; with 786-0 renal, 96.8%. Also, the growth is 91.8% in the assay with COLO 205 colon; 23.9% in the assay with DU-145 prostate; 12.4% with K-562 leukemia; 77.1% with MALME-3M melanoma; 86.6% in the assay with MDA-MB-231 breast; 86.8% in the assay with RXF 393 renal. Further, the growth is 56% in the assay with SF-268 CNS, 94.2% with SF-295 CNS, 101% in the assay on SF-539 CNS and 93% in the assay with M14 melanoma.
On to `OCCN1CCOCC1`, for which the growth with NCI-H23 lung was 115%; in the assay with NCI-H226 lung, 112%; in the assay with NCI-H322M lung, 125%; in the assay with HOP-62 NSCLC it was 104%; in the assay on NCI-H460 lung, 104%; with A549/ATCC NSCLC, 104%. The growth with COLO 205 colon is 119%; in the assay on DU-145 prostate it was 124%; with K-562 leukemia it was 114%; in the assay on MALME-3M melanoma it was 114%; in the assay on MDA-MB-231 breast, 113%; with RXF 393 renal, 119%. Also, the growth with SF-268 CNS was 117%; in the assay on SF-295 CNS, 110%; with SF-539 CNS it was 111%; with UACC-257 melanoma, 99.7%.
For the compound `CCOC(=O)c1cc(/C=C/c2ccc(Cl)cc2Cl)on1`, the growth is 47.4% in the assay with NCI-H23 lung; 14.9% in the assay with NCI-H226 lung; 81.6% in the assay with NCI-H322M lung; 81% in the assay with HOP-62 NSCLC; 100% in the assay on HOP-92 NSCLC; 54.5% with NCI-H522 lung. In addition, the growth was 91.6% in the assay with A549/ATCC NSCLC; -68.6% (active) in the assay with 786-0 renal; 30.6% in the assay on DU-145 prostate; 5.36% (active) in the assay with K-562 leukemia; 69.6% with MALME-3M melanoma; -37.3% (active) with RXF 393 renal. For the same compound, the growth in the assay with SF-268 CNS was 89.1%; in the assay on SF-295 CNS it was 17.6%; in the assay on SF-539 CNS it was -48.5% (active); in the assay with UACC-257 melanoma it was 105%; in the assay with M14 melanoma, 56%.
For `COc1ccccc1N=Nc1c(O)ccc2cc(S(=O)(=O)O)ccc12`, the growth with NCI-H23 lung was 86.8%; in the assay with NCI-H226 lung, 98.2%; in the assay with NCI-H322M lung, 99.1%; with HOP-62 NSCLC, 82.7%; in the assay on HOP-92 NSCLC, 84.7%; in the assay with NCI-H522 lung, 85.7%. The growth was 100% in the assay on A549/ATCC NSCLC; 107% in the assay with 786-0 renal; 104% in the assay on COLO 205 colon; 111% with DU-145 prostate; 98.1% in the assay on K-562 leukemia; 109% in the assay on MALME-3M melanoma. In addition, the growth in the assay on MDA-MB-231 breast was 93.2%; with RXF 393 renal it was 104%; with SF-268 CNS, 96.5%; in the assay with SF-295 CNS, 94.2%; in the assay on SF-539 CNS, 103%; with UACC-257 melanoma, 95.8%. In the assay with M14 melanoma, the growth was 99.7%.
In the case of `Cc1cc(C)c(CC(=O)O)c(C)c1`, the growth was 100% in the assay on NCI-H23 lung; 99.8% with NCI-H226 lung; 100% in the assay on NCI-H322M lung; 107% in the assay with HOP-62 NSCLC; 105% in the assay with NCI-H460 lung; 104% with A549/ATCC NSCLC. For the same compound, the growth was 108% with COLO 205 colon; 101% in the assay on DU-145 prostate; 95.2% with K-562 leukemia; 97.8% in the assay on MALME-3M melanoma; 120% with MDA-MB-231 breast; 123% in the assay with RXF 393 renal. The growth in the assay with SF-268 CNS is 98.6%; in the assay on SF-295 CNS, 102%; in the assay on SF-539 CNS, 108%; with UACC-257 melanoma, 106%; in the assay on M14 melanoma it was 98.9%.
With `O=C1C=C(O)C(=O)C=C1O`, the growth in the assay with NCI-H23 lung was 94.8%; in the assay on NCI-H226 lung, 114%; in the assay on NCI-H322M lung, 112%; in the assay with HOP-62 NSCLC, 97.9%; in the assay with NCI-H460 lung it was 107%; in the assay with A549/ATCC NSCLC, 112%. The growth in the assay with 786-0 renal is 107%; with DU-145 prostate it was 119%; in the assay on K-562 leukemia, 103%; with MALME-3M melanoma, 144%; in the assay with MDA-MB-231 breast, 104%; in the assay with RXF 393 renal it was 150%. Also, the growth in the assay on SF-268 CNS is 101%; in the assay on SF-295 CNS, 115%; with SF-539 CNS, 98.7%; with UACC-257 melanoma, 107%; with M14 melanoma, 104%.
Consider `O=C(/C=C/C(=O)c1ccccc1)c1ccccc1`, for which the growth is 99% in the assay on NCI-H23 lung; 107% with NCI-H226 lung; 116% with NCI-H322M lung; 109% in the assay on HOP-62 NSCLC; 96.3% in the assay with HOP-92 NSCLC; 74.8% with NCI-H522 lung. Besides, the growth was 105% with A549/ATCC NSCLC; 103% in the assay with 786-0 renal; 115% in the assay on DU-145 prostate; 41.9% in the assay on K-562 leukemia; 131% with MALME-3M melanoma; 110% with MDA-MB-231 breast. Besides, the growth in the assay on RXF 393 renal was 118%; with SF-268 CNS, 107%; in the assay on SF-295 CNS, 99%; in the assay with SF-539 CNS, 114%; in the assay with UACC-257 melanoma, 119%; with M14 melanoma it was 111%.
`Cc1nc2ccccc2c(C(=O)O)c1O`: the growth is 104% in the assay on NCI-H23 lung; 91% in the assay with NCI-H226 lung; 117% in the assay on NCI-H322M lung; 88.3% with HOP-62 NSCLC; 104% in the assay on NCI-H522 lung; 103% in the assay with A549/ATCC NSCLC. For the same compound, the growth in the assay on 786-0 renal is 103%; in the assay on DU-145 prostate it was 127%; with K-562 leukemia, 127%; in the assay with MDA-MB-231 breast it was 101%; with RXF 393 renal it was 107%; in the assay with SF-268 CNS, 110%. For the same compound, the growth was 98.1% with SF-539 CNS, 96.7% in the assay with UACC-257 melanoma and 90.3% in the assay with M14 melanoma.
For `C/C=C/CC(C)C(O)C1C(=O)NC(CC)C(=O)N(C)CC(=O)N(C)C(CC(C)C)C(=O)NC(C(C)C)C(=O)N(C)C(CC(C)C)C(=O)NC(C)C(=O)NC(C)C(=O)N(C)C(CC(C)C)C(=O)N(C)C(CC(C)C)C(=O)N(C)C(C(C)C)C(=O)N1C` (stereo not given), the growth in the assay on NCI-H23 lung was 20.1%; with NCI-H226 lung it was 5.76% (active); with NCI-H322M lung it was 33.8%; with HOP-62 NSCLC, 35.6%; in the assay on NCI-H522 lung it was 9.55% (active); in the assay with A549/ATCC NSCLC, 17.2%. In addition, the growth with 786-0 renal is 41.9%; in the assay with COLO 205 colon, -72.8% (active); in the assay on DU-145 prostate it was 39%; in the assay with MDA-MB-231 breast, -6.48% (active); in the assay on SF-268 CNS, 38.3%; in the assay on SF-295 CNS it was -16.7% (active). Further, the growth in the assay with SF-539 CNS is -1.51% (active); with UACC-257 melanoma it was 1.79% (active); with M14 melanoma, 4.21% (active).
Regarding `O=C(O)/C=C/C(=O)NCc1ccccc1`, the growth in the assay on NCI-H23 lung was 107%; in the assay on NCI-H226 lung, 98.4%; with NCI-H322M lung it was 93.5%; with HOP-62 NSCLC, 101%; in the assay with 786-0 renal, 98.9%; in the assay on COLO 205 colon, 106%. In addition, the growth is 121% in the assay with DU-145 prostate; 108% in the assay with K-562 leukemia; 99% in the assay on MALME-3M melanoma; 125% in the assay on MDA-MB-231 breast; 104% with RXF 393 renal; 110% in the assay with SF-268 CNS. In addition, the growth with SF-295 CNS was 98.1%; in the assay with SF-539 CNS it was 95.7%; in the assay on M14 melanoma, 103%.
